Reference: PubChem BioAssay (NCATS)
Inconclusive results are not listed. A call without a number means that no potency is given here. Values without a mark were called inactive. Calls of active or inactive are those of the source. Calls follow the shape of the dose curve; as a rule, active = well fitted curve in the direction sought with a large enough effect; inconclusive = small, poorly fitted or top-dose-only effect, or another doubt; inactive = no such curve, though single readings can be large; an effect the other way counts as inactive or inconclusive.

Experiments:
[1] = P-glycoprotein substrates identified in KB-3-1 adenocarcinoma cell line, qHTS therapeutic library screen (AID 1346986); also: nearly all actives have a fitted effect of over 60% in size;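 also: potency is for cytotoxicity meaning loss of cell viability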
In short: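 Using luminescence to quantify ATP, parental and P-gp-overexpressing KB cells were compared after 72 h compound titration. KB-8-5-11 was also run with the P-gp inhibitor tariquidar.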

[2] = P-glycoprotein substrates identified in KB-8-5-11 adenocarcinoma cell line, qHTS therapeutic library screen (AID 1346987); also: nearly all actives have a fitted effect of over 65% in size; as to activity change, negative = cytotoxicity: series mostly up to about 44 µM
In short: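 In this qHTS, P-gp-rich KB-8-5-11 cells received library compounds across a concentration range. Viability was quantified by luminescence after 72 h at 37 degree C.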
Potency is read from the fitted curve at half-maximal effect.

COc1cc(O)cc(/C=C/c2ccc(O[C@@H]3O[C@H](CO)[C@@H](O)[C@H](O)[C@H]3O)cc2)c1
Potency [1]: inactive | Potency [2]: inactive

COc1cc(Nc2nc3ccccc3nc2NS(=O)(=O)c2ccc(NC(=O)c3ccc(OC)c(C)c3)cc2)cc(OC)c1
Potency [1]: inactive | Potency [2]: inactive

O=C1NC2CCc3nc4ccccc4c(=O)n3C2=Nc2ccccc21 (configuration not stated)
Potency [1]: inactive | Potency [2]: inactive

C/C(=C\CCC1(C)C2CCC(C2)C1(C)O)C(=O)O (configuration not stated)
Potency [1]: inactive | Potency [2]: inactive

COc1cc(O)c2c(c1)C1=CC(O)C(O)CC1(C)OC2=O (configuration not stated)
Potency [1]: inactive | Potency [2]: inactive

CC(=O)OC/C=C(\C)C(CC1C(C)=C(OC(C)=O)C(=O)C2C(C)(C)C(O)CCC12C)OC(C)=O (configuration not stated)
Potency [1]: inactive | Potency [2]: inactive

Cc1ccc(Cc2c(C)nc3nc(SCC(=O)NCCN4CCNCC4)nn3c2C)cc1
Potency [1]: inactive | Potency [2]: inactive

CC(C)=CCC[C@](C)(O)[C@H]1CC[C@]2(C)[C@@H]1[C@H](O)CC1[C@@]3(C)CC[C@H](O)C(C)(C)C3[C@@H](O[C@@H]3O[C@H](CO)[C@@H](O)[C@H](O)[C@H]3O[C@@H]3OC[C@@H](O)[C@H](O)[C@H]3O)C[C@]12C (some centres not stated)
Potency [1]: inactive | Potency [2]: inactive

CNC12CC3C[C@@](C)(C1)C[C@](C)(C3)C2
Potency [1]: inactive | Potency [2]: inactive

CC1(C)C=CN2C(=O)C3=CCCN3C(=O)[C@@H]2C[C@@]12Nc1ccccc1C2=O
Potency [1]: inactive | Potency [2]: inactive

COc1ccc(C2(O)c3ccccc3NC(=O)C2O)cc1 (configuration not stated)
Potency [1]: inactive | Potency [2]: inactive

CC(NC(=O)C(O)C(C)C)C(=O)NC1C(=O)N(C)CCc2ccccc21 (configuration not stated)
Potency [1]: inactive | Potency [2]: inactive

CC/C=C\CCO[C@@H]1O[C@H](CO[C@@H]2OC[C@H](O)[C@H](O)[C@H]2O)[C@@H](O)[C@H](O)[C@H]1O
Potency [1]: inactive | Potency [2]: inactive

CC(=O)OC1/C(C)=C/C(=O)C(OC(C)=O)C(C)(C)/C=C/C(C)C(=O)C2(OC(C)=O)CC(C)C(OC(=O)c3ccccc3)C12 (configuration not stated)
Potency [1]: inactive | Potency [2]: inactive

C=C1CC23CC1CCC2C12OC(=O)C(C)(CCC1O)C2C3C(=O)O (configuration not stated)
Potency [1]: inactive | Potency [2]: inactive

O=C1NC(=O)C(c2cn(-c3ccccc3)nc2-c2ccc(F)cc2)N1 (configuration not stated)
Potency [1]: inactive | Potency [2]: inactive

CC(C)C[C@H](CC(=O)NO)C(=O)N[C@H](C(=O)N[C@@H](C)C(=O)NCCN)C(C)(C)C
outcome [1]: inactive [at 9.29 µM] | activity change, negative = cytotoxicity [2]: 2.84% [at 9.29 µM]

C=CC(C)(C)c1[nH]c2cc3c(cc2c1CC1NC(=O)C2=CCCN2C1=O)C=CC(C)(C)O3 (configuration not stated)
Potency [1]: inactive | Potency [2]: inactive

CC1=C2C[C@H]3O[C@@]3(C)CCC3O[C@@]3(C)C[C@@]2(O)OC1=O (some centres not stated)
Potency [1]: inactive | Potency [2]: inactive

COc1ccc(N2CCOCC2)c2sc(NC(=O)N3CCC(C)(O)CC3)nc12
Potency [1]: inactive | Potency [2]: inactive

C=CC(C)(CC/C=C(\C)C(=O)OC)OC1OC(COC(=O)CC(C)(O)CC(=O)O)C(OC2OC(CO)C(O)C(O)C2O)C(O)C1O (configuration not stated)
Potency [1]: inactive | Potency [2]: inactive

CC(C)(C)NC(=O)[C@@H](c1cccnc1)N(C(=O)c1ccco1)c1ccc(C(C)(C)C)cc1
Potency [1]: inactive | Potency [2]: inactive

CCNC(=O)Nc1ccc(-c2nc3c(c(N4CCOC[C@@H]4C)n2)CCN(c2ncccn2)C3)cc1
Potency [1]: 58 nM (active) | Potency [2]: 259 nM (active)

CCOC(=O)c1cc(C#N)c(N2CCC(C(=O)NS(=O)(=O)Cc3ccccc3)CC2)nc1C
Potency [1]: inactive | Potency [2]: inactive

C/C(=C\CCC(C)CCO)C(=O)O[C@@H]1[C@@H](O)[C@H](OC2OC=C(C(=O)O)C3CCC(C)(O)C23)O[C@H](CO)[C@H]1O (some centres not stated)
Potency [1]: inactive | Potency [2]: inactive

CCCn1c(=O)c2[nH]c(-c3ccc(OCC(=O)O)cc3)nc2n(CCC)c1=O
Potency [1]: inactive | Potency [2]: inactive

C[C@@H]1O[C@@H](O[C@H]2[C@H](O)[C@@H](O[C@@H]3O[C@H](CO)[C@@H](O)[C@H](O[C@@H]4O[C@H](CO)[C@@H](O)[C@H](O)[C@H]4O)[C@H]3O)[C@H](O[C@H]3CC[C@@]4(C)C(=CC[C@@H]5C4CC[C@@]4(C)C5C[C@@H]5OC6(CC[C@@](C)(CO[C@@H]7O[C@H](CO)[C@@H](O)[C@H](O)[C@H]7O)O6)[C@@H](C)[C@@H]54)C3)O[C@@H]2CO)[C@H](O)[C@H](O)[C@H]1OC1OC(CO)C(O)C(O)C1O (some centres not stated)
outcome [1]: inactive [at 9.29 µM] | outcome [2]: inactive [at 9.29 µM]

CC(=O)N[C@H]1[C@H](O[C@H]2CC[C@@]3(C)C(CC[C@]4(C)C3CC=C3[C@@H]5CC(C)(C)CC[C@]5(C(=O)OC5OCC(O)C(O)C5O)CC[C@]34C)C2(C)C)O[C@H](COC2OC(C)C(O)C(OC3OC(C)C(O)C(O)C3O)C2O)[C@@H](O)[C@@H]1O (some centres not stated)
outcome [1]: inactive [at 9.29 µM] | activity change, negative = cytotoxicity [2]: 4.96% [at 9.29 µM]

O=C(O)c1cc(-c2c(-c3ccccc3)nn3ccccc23)n[nH]c1=O
Potency [1]: inactive | Potency [2]: inactive

CC(=O)OC1CC2C3(C)CCC(OC(=O)CC(=O)O)C(C)(C)C3CCC2(C)C2(C)CCC(C3(C)CCC(=O)O3)C12 (configuration not stated)
Potency [1]: inactive | Potency [2]: inactive

CC1(C)CC[C@]2(C(=O)O)CC[C@]3(C)C(=CCC4[C@@]5(C)CC[C@H](O[C@@H]6O[C@H](C(=O)O)[C@@H](O[C@@H]7OC[C@@H](O)[C@H](O)[C@H]7O)[C@H](O)[C@H]6O)C(C)(C)C5CC[C@]43C)C2C1O (some centres not stated)
Potency [1]: inactive | Potency [2]: inactive

CC(=O)O[C@H]1CC[C@@]2(C)C(CC[C@@H](C)[C@]23Cc2c(O)cc4c(c2O3)CN([C@@H](CCC(=O)O)C(=O)O)C4=O)C1(C)C (some centres not stated)
Potency [1]: inactive | Potency [2]: inactive

COc1c2c(c(C)c3c1C(=O)OC3)O[C@@]1(C)CCC3(C(C)(C)O)OC(=O)CC[C@]3(C)[C@H]1C2 (some centres not stated)
Potency [1]: inactive | Potency [2]: inactive

O=C(O)[C@@H]1C[C@H]2C[C@@H](CCc3nn[nH]n3)CC[C@H]2CN1
Potency [1]: inactive | Potency [2]: inactive

CCCCNc1ncc2c(-c3ccc(CN4CCN(C)CC4)cc3)cn(C3CCC(O)CC3)c2n1 (configuration not stated)
Potency [1]: 517 nM (active) | Potency [2]: 1300 nM (active)

CC1(C)CC[C@]2(C(=O)O)CC[C@]3(C)C(=CCC4[C@@]5(C)C[C@@H](O)[C@H](O)C(C)(C)C5CC[C@]43C)C2C1 (some centres not stated)
Potency [1]: inactive | Potency [2]: inactive

C=C1C(O)C[C@@H]2C(C(=O)O)=CO[C@@H](O[C@@H]3O[C@H](CO)[C@@H](O)[C@H](O)[C@H]3OC(=O)c3ccc(O)cc3)[C@H]12 (some centres not stated)
Potency [1]: inactive | Potency [2]: inactive

COc1cc2ncnc(Nc3cccc(Cl)c3F)c2cc1OC(=O)N1CCN(C)C[C@H]1C
Potency [1]: inactive | Potency [2]: inactive

CC(C)(C)C(=O)CN1C(=O)[C@H](NC(=O)Nc2cccc(C(=O)O)c2)CN(C2CCCCC2)c2ccccc21
Potency [1]: inactive | Potency [2]: inactive

CC1(C)CCCC2(C)C1C(O)C=C(CO)C2(O)CO (configuration not stated)
Potency [1]: inactive | Potency [2]: inactive

O=C(/C=C/c1ccccc1)OC[C@]12O[C@H]1[C@@H](O)[C@@H]1C=CO[C@@H](O[C@@H]3O[C@H](CO)[C@@H](O)[C@H](O)[C@H]3O)[C@@H]12
Potency [1]: inactive | Potency [2]: inactive
